Data on 40 molecules can be found in PubChem BioAssay (NCI).

Structures are written as SMILES. About 83,000 compounds went through this panel and 20% of them were active in at least one assay; those are over-represented in the sample as a whole.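 Single-concentration screen, 48 h exposure, 96-well plates. Endpoint: percent growth. Below 10 = active.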 Unmarked numbers belong to inactive results. The source made the active and inactive calls.

The assay concerns MDA-MB-468 breast. Description: NCI-60 one-dose screen, 48 h (100 = growth as untreated, 0 = no growth, -100 = all killed). As to conditions: 10 µM unless noted.
`CCCCCCCCCCCCCCCC[N+]1(C)CCOCC1`: the growth was -50.9% (active). With `C1=C\COCc2cc(ccc2OCCN2CCCC2)Nc2nccc(n2)-c2cccc(c2)COC/1`, the growth is -53.7% (active). Consider `O=C(NCCN1CCCCC1)n1cc(-c2ccncc2)c(-c2ccc(Cl)c(O)c2)n1`, for which the growth was 83.8%. In the case of `CCCc1cc2c(cc1CN(Cc1cc3c(cc1CCC)OCO3)C(=N)OCC)OCO2`, the growth is 60.8%. The figure for `CC(=O)C1CCC2C3CC(C)=C4CC(O)CCC4(C)C3CCC12C` (stereo not given) is 109%.

Turning to `COc1ccc(C(=O)c2cc3c(N)c(C(=O)Nc4ccc(Br)cc4)sc3nc2C)cc1`, the growth is 72.8%. Then `CCCCn1c(C)nc2ccc(Nc3nc(Cl)nc4nc[nH]c34)cc21`, with 34.6%; and `COc1ccc(N(Cc2cc(OC)c(OC)c(OC)c2)C2OC(=O)c3ccccc32)cc1` (stereo not given), with 24.2%; and `NCCC(=O)c1ccc(Cl)cc1`, with 113%. With `CCCN(CCC)CC(O)COc1ccccc1C(=O)Nc1ccccc1` (stereo not given), the growth is 85.9%. Then `C#CC[C@@H]1C[C@]2(C)[C@H]3CC[C@@H]4[C@H]5C(C(=C)C)CC[C@]5(C(=O)NCCN(CCN)CCN)CC[C@@]4(C)[C@]3(C)CC[C@H]2C(C)(C)[C@H]1OC(C)=O` (stereo not given in full), with -25.4% (active); and `Cc1ccc(Cn2cc(COc3ccc4c5ccnc(C)c5n(CCCc5ccccc5)c4c3)nn2)cc1`, with 99%.

Consider `Cc1cc(Nc2nc(N[C@@H](C)c3ncc(F)cn3)ncc2Cl)n[nH]1`, for which the growth is 100%.

As to `COc1ccccc1S(=O)(=O)Nc1ccc2c3c(cc(-c4cnn(C)c4)nc13)C(=O)N2C`, the growth was 23.1%. On to `CC(O)C(N)=O` (stereo not given), for which the growth was 107%. The figure for `O=C(CN1C(=O)/C(=C/c2ccco2)SC1=S)NCCc1c[nH]c2ccc(F)cc12` is 105%. On to `COc1cccc(/C=C2\COc3ccc(O)cc3C2=O)c1`, for which the growth is 66.2%. The figure for `COC(=O)[C@H]1[C@H]2C[C@@H]3c4[nH]c5cc(OC)ccc5c4CCN3C[C@H]2C[C@@H](OC(=O)/C=C/c2cc(OC)c(OC)c(OC)c2)[C@@H]1OC` is 9.21% (active). In the case of `C[C@]12CC[C@@H]3c4ccc(O)cc4CC[C@H]3[C@@H]1C[C@H](O)C2`, the growth was 73.7%. Regarding `Nc1ccc(-c2nnc(SCc3ccc(O)c4ncccc34)o2)cc1`, the growth was -20.7% (active). The figure for `O=C(NCCCNc1nccc(-n2ccc3cccnc32)n1)c1c(F)cccc1F` is 101%; for `N#Cc1nn(-c2cc(=O)[nH]c3ccc(Br)cc23)c(N)c1C#N` it is 106%; for `CC1CC(O)CC(C)(C)C1.CC1CC(O)CC(C)(C)C1.CC1CC(O)CC(C)(C)C1.CC1CC(O)CC(C)(C)C1.[Ti]` (stereo not given) it is 115%. Then `Cc1sc2nc(NCCc3cccs3)[nH]c(=O)c2c1C`, with 82.4%; and `COc1cc(NS(=O)(=O)c2ccc(N)cc2)ncn1`, with 105%; and `O=C(CCCCCCN1CC(=O)N2[C@@H](c3cccs3)c3[nH]c4ccccc4c3C[C@H]2C1=O)NO`, with 41.6%. On to `COc1cc(C(=O)Nc2cc3c(cc2Oc2cc(C)cc(C)c2)C(=O)N(C)[C@@H](CC(=O)N(C)O)C(=O)N3)c(Br)c(OC)c1OC`, for which the growth is -41.6% (active). The figure for `O=C(Nc1cccc(-n2ccc3c(NC(=O)c4ccccc4)nccc32)c1)c1cccc(C(F)(F)F)c1` is -2% (active); for `CCCCCCCCCCCC(=O)NCCCN(C)C` it is 111%; for `CN(C)c1ccc(C(c2ccc(O)cc2)c2ccc(N(C)C)cc2)cc1` it is 1.1% (active).

Take `COc1ccc(C(=O)c2cc3c(N)c(C(=O)Nc4cccc(Cl)c4)sc3nc2C)cc1`: the growth is 10.5%.

Consider `CC(=O)C1=C(O)C=C2Oc3c(C(=O)/C=C/c4cc(Cl)cc(Cl)c4)c(O)c(C)c(O)c3[C@]2(C)C1=O`, for which the growth is -41.7% (active). Then `Cc1n[nH]c(C)c1-c1c(C)n[nH]c1C`, with -0.751% (active). Then `O=C(CSc1nnc(-c2ccc(NC(=O)c3cccnc3)cc2)o1)N[C@@H](Cc1ccc(O)cc1)C(=O)O`, with 110%. The figure for `O=Cc1ccc([N+](=O)[O-])s1` is 103%; for `O=C(Nc1ccccc1)Nc1cccc(-n2cc(-c3ccncc3)c(-c3ccc(O)c(Cl)c3)n2)c1` it is 54.8%; for `CN1CCN(Cc2ccc(NC(=O)c3[nH]ncc3Nc3ncnc4c3CCC4)cc2)CC1` it is 9.05% (active). As for `OC1CSSC1Cn1cnc2c(Nc3ccc(OCc4cccc(F)c4)c(Cl)c3)ncnc21` (stereo not given), the growth is -53.2% (active). The figure for `O=C(Nc1ccc(-n2ccc3c(NC(=O)c4ccccc4)nccc32)cc1)c1ccc(N2CCOCC2)c(C(F)(F)F)c1` is 42.7%; for `CC(C)(C)Nc1nc2c(OCCc3ccccc3)cccn2c1-c1ccc(O)cc1` it is 26%.
